Compound activity deposited in PubChem by National Center for Advancing Translational Sciences (NCATS).
Sm TGR inh: blocks Schistosoma mansoni thioredoxin glutathione reductase. Q962Y6. purified TGR, DTNB reduction, TNB absorbance 405 nm. Potency, µM (series often up to 114 µM), without a hit: top-dose activity change, negative = inhibition, hits mostly inhibitors. 360,000 compounds, 3% hits; also: nearly all actives have a fitted effect of over 60% in size
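First, TGR (20 nM dispensed) and NADPH were mixed with compound. Second, a 15 min room-temperature incubation followed. Third, further NADPH and then DTNB were added to start the reaction. Finally, TNB absorbance was monitored kinetically.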
AmpC no deterg: blocks E. coli AmpC beta-lactamase in detergent-free assay; Potency, µM (top dose mostly 57.1 µM), inactives show at the highest dose activity change, negative = inhibition, hits mostly inhibitors; P00811; 330,000 compounds, 0.52% hits; AmpC nitrocefin hydrolysis, absorbance 480 nm, 0.0001% Triton;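 also: plate controls were no compound for no effect and no enzyme for full effect; nearly all actives have a fitted effect of over 20% in size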
Target sequence (P00811 whole entry, looked up): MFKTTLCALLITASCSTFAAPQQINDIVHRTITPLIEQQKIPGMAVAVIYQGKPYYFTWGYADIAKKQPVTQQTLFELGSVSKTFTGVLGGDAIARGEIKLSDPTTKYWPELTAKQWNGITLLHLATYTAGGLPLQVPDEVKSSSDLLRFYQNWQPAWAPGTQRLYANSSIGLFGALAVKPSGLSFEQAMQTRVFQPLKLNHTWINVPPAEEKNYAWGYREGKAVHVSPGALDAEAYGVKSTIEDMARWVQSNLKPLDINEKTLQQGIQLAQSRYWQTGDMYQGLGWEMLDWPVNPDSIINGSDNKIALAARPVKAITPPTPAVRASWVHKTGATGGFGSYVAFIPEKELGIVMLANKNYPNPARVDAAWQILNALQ
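AmpC (5.3 nM in the dispensed reagent) in 20 mM phosphate pH 7.0 with 0.01% (detergent screen) or 0.0001% Triton X-100 was preincubated with compounds for 15 min at room temperature. Nitrocefin was then added from an 800 uM solution, and hydrolysis was followed at 480 nm.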
AmpC inh detg: inhibitors of E. coli AmpC beta-lactamase with detergent | P00811 | AmpC hydrolysis of nitrocefin, absorbance 480 nm, 0.01% Triton | Potency, µM (doses to about 114 µM), for the others: at the highest dose activity change, negative = inhibition, most hits filed as inhibitors | 370,000 compounds, 0.041% hits | AID 485294;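 also: 0% = no-compound wells and -100% = no-enzyme wells; nearly all actives have a fitted effect of over 25% in size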
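AmpC (5.3 nM in the dispensed reagent) in 20 mM phosphate pH 7.0 with 0.01% (detergent screen) or 0.0001% Triton X-100 was preincubated with compounds for 15 min at room temperature. Nitrocefin was then added from an 800 uM solution, and hydrolysis was followed at 480 nm.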
* marks the source's active call; other numbers are inactive results; [ ] = another dose, or the depositor's remark. Shown are actives, neighbours in structure and some others; about 3.3% of the full set was active somewhere. Calls follow the shape of the dose curve; as a rule, active = well fitted curve in the direction sought with a large enough effect; inconclusive = small, poorly fitted or top-dose-only effect, or another doubt; inactive = no such curve, though single readings can be large; an effect the other way counts as inactive or inconclusive. Unless noted, % is scaled to controls: 0 for no effect and ±100 for the full control effect; potency is read from the fitted curve at half-maximal effect.

`CC(=O)c1ccc(NC(=O)CSc2nc(-c3ccccc3C)nc3c2c(=O)n(C)c(=O)n3C)cc1` gave Sm TGR inh 50.1µM* and AmpC inh detg 6.9%.
O=S(=O)(Cc1ccccc1Cl)Nc1ccccn1 was read as Sm TGR inh 25.1µM*, AmpC no deterg -5.2% and AmpC inh detg 1.5%.
`C=CC(=O)NN(C)c1ncc(C(F)(F)F)cc1Cl` gave AmpC no deterg -13.3% and AmpC inh detg 0.4%.
For COc1ccc(S(=O)(=O)NCCc2nnc3ccc(SCC(=O)Nc4ccc(C(F)(F)F)cc4)nn23)cc1 the results were Sm TGR inh 2.3% and AmpC inh detg -1.4%.
Screening Oc1ccc2c3c1O[C@H]1c4oc5ccccc5c4C[C@@]4(O)[C@@H](C2)N(CC2CC2)CC[C@]314 returned Sm TGR inh -5.5%, AmpC no deterg 6.0% and AmpC inh detg -1.8%.
`COC(=O)c1cc2occc2n1CC(=O)Nc1ccc(N(C)C)cc1` gave Sm TGR inh -0.6% and AmpC inh detg 15.3%.
For COc1cc(/C=C2\SC(=Nc3ccccc3)N(CCc3c[nH]c4ccccc34)C2=O)ccc1OC(C)C(=O)O (stereo not drawn) the results were Sm TGR inh 2.1%, AmpC no deterg 112.3% and AmpC inh detg inconclusive.
Screening CCN1C(C(=O)c2ccccc2)=C(OC(=O)c2ccc(Cl)cc2)c2ccccc2S1(=O)=O returned Sm TGR inh -1.3% and AmpC inh detg 14.5%.
`COc1ccc(-c2cc(C(F)F)n3ncc(C(=O)N4CCc5ccccc54)c3n2)cc1` gave Sm TGR inh 11.2µM*, AmpC no deterg 0.0% and AmpC inh detg 0.3%.
`CCn1c2ccc(OC)cc2c2nc3ccccc3nc21` gave Sm TGR inh 1.3%, AmpC no deterg 201.7% and AmpC inh detg 3.5%.
`Cc1cccc(N=C2NC(=O)/C(=C/c3cccnc3)S2)c1` gave Sm TGR inh 0.3%, AmpC no deterg -11.6% and AmpC inh detg 5.6%.
`CCOc1cc(CN2CCC(n3nccc3NC(=O)C3CC3)CC2)ccc1O` gave Sm TGR inh 39.8µM*, AmpC no deterg -7.3% and AmpC inh detg inconclusive.
For CCn1c(SCC(=O)Nc2sc3c(c2C#N)CCCC3)nnc1-c1ccco1 the results were Sm TGR inh inconclusive, AmpC no deterg 18.0% and AmpC inh detg -7.0%.
For N#CCCn1cc(/C=N/O)c(-c2ccccc2)n1 the results were Sm TGR inh 0.0%, AmpC no deterg 9.7% and AmpC inh detg 0.8%.
Screening CCC(=O)Nc1ccc(NC(=S)NC(=O)/C=C/c2ccccc2)cc1 returned Sm TGR inh -22.6%, AmpC no deterg -40.8% and AmpC inh detg inconclusive.
`O=c1[nH]c(=O)n(Cc2ccco2)c(O)c1/C=N/N1CCCCCC1` gave Sm TGR inh -4.6%, AmpC no deterg -3.8% and AmpC inh detg -10.2%.
`O=c1c(-c2ccccc2)c1-c1ccccc1` gave Sm TGR inh 3.55µM*, AmpC no deterg -10.4% and AmpC inh detg -5.2%.
Screening CN1CC=C2C(C#N)=C(N)C(C#N)(C#N)C(CCc3ccccc3)C2C1 (stereo not drawn) returned Sm TGR inh -15.6%, AmpC no deterg -31.1% and AmpC inh detg 3.5%.
For CCOC(=O)NC1(Nc2ccc(C)cc2)Oc2ccccc2O1 the results were Sm TGR inh 39.8µM*, AmpC no deterg -7.6% and AmpC inh detg inconclusive.
For Cn1c2c(c(=O)n(C)c1=O)CN(CC1CCCO1)CN2 (stereo not drawn) the results were Sm TGR inh 15.7%, AmpC no deterg -7.5% and AmpC inh detg inconclusive.
`O=C(NCc1ccco1)C1CC(c2ccc(Cl)c(Cl)c2)=NO1` (stereo not drawn) gave Sm TGR inh 6.8%, AmpC no deterg 0.1% and AmpC inh detg 0.2%.
`COC(=O)Nc1sc2c(c1C(=O)N1CCOCC1)CCC(C)C2` (stereo not drawn) gave Sm TGR inh 44.7µM*, AmpC no deterg -6.4% and AmpC inh detg inconclusive.
`O=C(NCc1ccco1)C1CC(c2c(Cl)cccc2Cl)=NO1` (stereo not drawn) gave Sm TGR inh 39.8µM*, AmpC no deterg -37.7% and AmpC inh detg -13.9%.
Cc1csc2nc(COC(=O)c3cccc(NC(=O)COc4ccccc4Cl)c3)cc(=O)n12 was read as Sm TGR inh -2.3% and AmpC inh detg 1.3%.
NC(N)=NS(=O)(=O)c1ccc(NC(=S)NC(=O)/C=C/c2ccccc2)cc1 was read as Sm TGR inh 89.1µM*, AmpC no deterg -18.2% and AmpC inh detg -10.9%.
Screening CCOc1ccc(Nc2oc(/C=C/c3cc(OC)c(OC)c(OC)c3)nc2C#N)cc1 returned Sm TGR inh 0.0% and AmpC inh detg 14.3%.
`S=C(NCc1ccco1)Nc1ccccn1` gave Sm TGR inh 14.1µM*, AmpC no deterg -13.0%[2.29 µM] and AmpC inh detg 0.0%.
Screening CC(C)(C)c1ccc(C(=O)Nc2nnc(Cc3c[nH]c4ccccc34)s2)cc1 returned Sm TGR inh 0.8%, AmpC no deterg 11.2µM* and AmpC inh detg -3.2%.
Screening Cc1cc(NS(=O)(=O)c2ccc(NC(=S)NC(=O)c3ccc(F)cc3)cc2)no1 returned Sm TGR inh inconclusive, AmpC no deterg -21.4% and AmpC inh detg inconclusive.
Cc1c(/C(O)=C2\C(=O)C(=O)N(CCCN(C)C)C2c2ccccc2)cnn1-c1ccccc1 (stereo not drawn) was read as Sm TGR inh 3.3%, AmpC no deterg -7.2% and AmpC inh detg -13.7%.
Cc1cc(Cl)ccc1NC(=O)C1CCCN(c2nnc(C)c3c(C)n(-c4ccccc4)nc23)C1 (stereo not drawn) was read as Sm TGR inh -0.3% and AmpC inh detg -0.6%.
For CCc1ccccc1N1C(=O)N(CC(=O)c2ccc(OC)cc2)c2ccccc2S1(=O)=O the results were Sm TGR inh 4.3% and AmpC inh detg -2.1%.
Screening Cc1ccc(S(=O)(=O)NCCC(=O)N2CCN(C/C=C/c3ccccc3)CC2)cc1 returned Sm TGR inh -10.5%, AmpC no deterg 151.2% and AmpC inh detg -14.1%.
`O=C(C[n+]1cc(Br)cc(Br)c1)c1ccccc1` gave Sm TGR inh 11.2µM*, AmpC no deterg -9.9% and AmpC inh detg 1.4%.
`Cc1ccc(C)c(S(=O)(=O)/N=C2\C=C(NS(=O)(=O)c3ccccc3)C(=O)c3ccccc32)c1` gave Sm TGR inh inconclusive, AmpC no deterg -47.3% and AmpC inh detg -6.4%.
Screening Cc1c(OC(=O)N(C)C)ccc2c1O/C(=C\c1ccco1)C2=O returned Sm TGR inh 11.2µM*, AmpC no deterg 20.9% and AmpC inh detg 4.7%.
Screening CCOC(=O)c1cccc(NC(=O)C2CCCN(S(=O)(=O)c3cc(Br)cc4c3N(C(=O)CC)CC4)C2)c1 (stereo not drawn) returned Sm TGR inh -2.4% and AmpC inh detg 26.5%.
`Cn1c(=O)c2c(-c3cccc(Br)c3)n(CCO)cc2n(C)c1=O` gave Sm TGR inh -2.5% and AmpC inh detg 24.5%.
`CCOC(=O)Cc1ccc(NC(=O)N(Cc2ccc(OC)cc2)C2CCN(C(C)=O)CC2)cc1` gave Sm TGR inh -7.2% and AmpC inh detg 11.6%.
